About 83,000 compounds went through this panel and 20% of them were active in at least one assay; those are over-represented in the sample as a whole.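 Step 1: grow cells in 96-well plates. Step 2: add test compound at a single concentration. Step 3: incubate 48 h. Step 4: record percent growth.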 Unmarked numbers belong to inactive results. The source made the active and inactive calls. The calls were made as follows: active = growth percent below 10; inactive = the rest.

In the first experiment the test system is T-47D breast. As to the kind of experiment: NCI-60 one-dose screen, 48 h (100 = growth as untreated, 0 = no growth, -100 = all killed). To be noted: 10 µM unless noted.
Consider `O=C(CN1CCN(c2cc(=O)n(-c3ccccc3)c3ccccc23)CC1)Nc1ccc([N+](=O)[O-])cc1`, for which the growth is 64.9%.
Still for that read-out and setting: with `O=S(=O)(Nc1cc(Cl)cc(Cl)c1)c1ccc(-c2cnc(C3CC3)o2)cc1` the figure was 41.7%; with `CCOC(=O)c1c(NCC(=O)Nc2cccc([N+](=O)[O-])c2)sc2c1CCCC2`, -28.2% (active).
As to `COc1ccc(Oc2ccc(C3CC(c4cc(OC)c(OC)c(OC)c4)=NN3C(C)=O)cc2)cc1` (stereo not given), the growth is 9.08% (active).
Same read-out and setting: the value for `O=S(=O)(Nc1ccc2c(c1)OC(F)(F)O2)c1ccc(-c2cnc(C3CC3)o2)cc1` was 31.6%; that for `COc1ccc(Cn2cc3c(c2-c2ccccc2)CCCc2cnoc2-3)cc1` was 56.4%.
Still for that read-out and setting: the value for `Cc1nn(-c2ccccc2)cc1/C=N/Nc1nc(Nc2ccccc2)nc(Nc2ccc(S(N)(=O)=O)cc2)n1` was 18.9%; that for `COc1cc2c3c(n(CCCNC4CCCCC4)c(=O)c2cc1OC)-c1cc2c(cc1C3=O)OCO2` was 91.5%; that for `CC(=O)Nc1ccc(NC(=O)Nc2cccc(-c3nc(-c4ccc(NC(=O)c5cccnc5)cc4Cl)no3)c2)cc1C(F)(F)F` was -43.7% (active).
Same read-out and setting: with `O=C(Nc1cccc(-c2nc(-c3ccc(NC(=O)c4cccnc4)cc3Cl)no2)c1)Nc1ccc(NC(=O)C2CC2)c(C(F)(F)F)c1` the figure was -51.1% (active).
On to `COC(=O)c1c(C(=O)OC)c2n(CC(=O)Nc3cccc4cccnc34)c3ccccc3n2c1C(=O)c1ccc(C)cc1`, for which the growth was 83.4%.
As for `O=C(C[n+]1ccnc2ccccc21)c1ccc(O)c(O)c1`, the growth was 45%.
On the same count and under the same terms, with `O=C(COc1ccc(C2SCC(=O)N2c2ccc(F)cc2)cc1)c1ccccc1` (stereo not given) the figure was 89.8%; with `CCOc1ccc2nc(NC(=O)Nc3ccccc3C)sc2c1`, 47.7%; with `O=C(COc1ccc(C2SCC(=O)N2c2ccccc2)cc1)c1ccccc1` (stereo not given), 81.5%.
For `Cc1cc(O)c2c(c1)C(=O)C(c1c(C)cc3c(c1O)C(=O)C=CC3=O)=CC2=O`, the growth was 21.9%.
Same read-out and setting: with `O=S(=O)(Nc1cc(Cl)c(F)c(Cl)c1)c1ccc(-c2cnc(C3CC3)o2)cc1` the figure was 29.8%.
With `CN(C)CCn1c2ccc(N)cc2c2nc3ccccc3nc21`, the growth is 36.4%.
Take `Cn1c2ccccc2c2c3c(c4c5ccc(Br)cc5oc4c21)C(=O)N(O)C3=O`: the growth is 19.5%.
Still for that read-out and setting: the value for `COc1ccc(-c2nnc(/N=C3/C(=O)Nc4ccc(Br)cc43)o2)cc1` was 104%; that for `C#C[C@]1(O)CC[C@H]2[C@@H]3CC=C4c5sc(C6CC6)nc5CC[C@]4(C)[C@H]3CC[C@@]21C` was 73.8%.
On the same count and under the same terms, the value for `CCc1ccc(NC(=O)N[C@@H](Cc2cccc(F)c2)C(=O)N[C@@H]2C(=O)N3CCC[C@H]3C(=O)N3CCCC[C@H]3C(=O)N[C@@H](CO)C(=O)N3C[C@H](C)C[C@H]3C(=O)O[C@H]2C)c(F)c1` was 23.1%.
Still for that read-out and setting: with `CC(C)=CCc1c(O)c(CC=C(C)C)c2c(c1O)C(=O)C1=C[C@@H]3C[C@H]4C(C)(C)O[C@@](C/C=C(\C)C(=O)O)(C3=O)[C@@]14O2` the figure was 1.27% (active); with `CCN(CC)Cc1c(-c2cccc(OC(F)(F)F)c2)[nH]c2ccc(N3CCCC3)cc2c1=O`, 103%; with `CCCCOc1ccc(S(=O)(=O)N2CCN(c3nccc(N4CCOCC4)n3)CC2)cc1`, 69%.
Consider `O=c1cc(-c2ccccc2)nc2sc(-c3c[nH]c4ccc(Br)cc34)nn12`, for which the growth was 75.2%.

For the next experiment, the system named is BT-549 breast. The experiment is described as above. To be noted: 10 µM unless noted.
Turning to `C#C[C@]1(O)CC[C@H]2[C@@H]3CC=C4c5sc(-c6cccc(F)c6)nc5CC[C@]4(C)[C@H]3CC[C@@]21C`, the growth was 96.3%.
On the same count and under the same terms, with `COc1ccc(NS(=O)(=O)c2ccc(-c3cnc(C4CC4)o3)cc2)cc1Cl` the figure was 57.5%; with `Cc1cc(=O)n2nc(-c3c[nH]c4ccccc34)sc2n1`, 108%; with `CCN1C(=O)N(CC)C2SC(N/N=C/c3ccccc3)=NC21` (stereo not given), -19.9% (active).
Consider `CC1=C2C(=C[C@@](C)(COS(N)(=O)=O)[C@@H]2O)C(=O)[C@](C)(O)C12CC2`, for which the growth is 60.2%.
Consider `CCNCc1c(-c2cccc(OC(F)(F)F)c2)[nH]c2ccc(N3CCCC3)cc2c1=O`, for which the growth is 50.6%.
As for `CN(C)c1ncc(/C=C2\SC(=S)N(Cc3ccccc3Cl)C2=O)s1`, the growth was 102%.
Still for that read-out and setting: with `O=C(CN1C(=O)S/C(=C\c2ccccc2)C1=O)Nc1ccc(C(=O)/C=C/c2cc3ccccc3nc2Cl)cc1` the figure was 60.9%; with `O=S(=O)(Nc1ccc(C2CC2)cc1)c1ccc(-c2cnc(C3CC3)o2)cc1`, 76.3%.
Still for that read-out and setting: the value for `Oc1ccc(-c2nnc(SCc3ccc(O)c4ncccc34)o2)cc1` was 12.8%.
Still for that read-out and setting: the value for `C#C[C@]1(O)CC[C@H]2[C@@H]3CC=C4c5sc(-c6ccc(OC)cc6)nc5CC[C@]4(C)[C@H]3CC[C@@]21C` was 47%; that for `CCCC(=O)NC(c1cccnc1)c1cc(C(C)=O)c2cccnc2c1O` (stereo not given) was 32.2%; that for `CC(=O)Nc1ccc(NC(=O)Nc2cccc(-c3nc(-c4ccc(NC(=O)c5cccs5)cc4Cl)no3)c2)cc1C(F)(F)F` was -26.7% (active).
Take `O=C(CN1CCN(c2cc(=O)n(-c3ccccc3)c3ccccc23)CC1)Nc1ccc([N+](=O)[O-])cc1`: the growth was 94.5%.
On the same count and under the same terms, with `O=S(=O)(Nc1cc(Cl)cc(Cl)c1)c1ccc(-c2cnc(C3CC3)o2)cc1` the figure was 58.4%; with `CCOC(=O)c1c(NCC(=O)Nc2cccc([N+](=O)[O-])c2)sc2c1CCCC2`, -57.3% (active); with `COc1ccc(Oc2ccc(C3CC(c4cc(OC)c(OC)c(OC)c4)=NN3C(C)=O)cc2)cc1` (stereo not given), 45.5%.
The same measure, in the same setting: with `O=S(=O)(Nc1ccc2c(c1)OC(F)(F)O2)c1ccc(-c2cnc(C3CC3)o2)cc1` the figure was 52.1%.
As to `COc1ccc(Cn2cc3c(c2-c2ccccc2)CCCc2cnoc2-3)cc1`, the growth was 77.3%.
In the case of `Cc1nn(-c2ccccc2)cc1/C=N/Nc1nc(Nc2ccccc2)nc(Nc2ccc(S(N)(=O)=O)cc2)n1`, the growth was 21.5%.
The same measure, in the same setting: with `COc1cc2c3c(n(CCCNC4CCCCC4)c(=O)c2cc1OC)-c1cc2c(cc1C3=O)OCO2` the figure was 78.2%; with `CC(=O)Nc1ccc(NC(=O)Nc2cccc(-c3nc(-c4ccc(NC(=O)c5cccnc5)cc4Cl)no3)c2)cc1C(F)(F)F`, -29.9% (active); with `O=C(Nc1cccc(-c2nc(-c3ccc(NC(=O)c4cccnc4)cc3Cl)no2)c1)Nc1ccc(NC(=O)C2CC2)c(C(F)(F)F)c1`, -39.5% (active).
Still for that read-out and setting: with `COC(=O)c1c(C(=O)OC)c2n(CC(=O)Nc3cccc4cccnc34)c3ccccc3n2c1C(=O)c1ccc(C)cc1` the figure was 110%; with `O=C(C[n+]1ccnc2ccccc21)c1ccc(O)c(O)c1`, 51.7%; with `O=C(COc1ccc(C2SCC(=O)N2c2ccc(F)cc2)cc1)c1ccccc1` (stereo not given), 93.4%.
The same measure, in the same setting: the value for `CCOc1ccc2nc(NC(=O)Nc3ccccc3C)sc2c1` was 53.8%; that for `O=C(COc1ccc(C2SCC(=O)N2c2ccccc2)cc1)c1ccccc1` (stereo not given) was 92%.
Regarding `Cc1cc(O)c2c(c1)C(=O)C(c1c(C)cc3c(c1O)C(=O)C=CC3=O)=CC2=O`, the growth is 113%.
Same read-out and setting: with `O=S(=O)(Nc1cc(Cl)c(F)c(Cl)c1)c1ccc(-c2cnc(C3CC3)o2)cc1` the figure was 66.8%.
Same read-out and setting: with `CN(C)CCn1c2ccc(N)cc2c2nc3ccccc3nc21` the figure was 85.5%.
On the same count and under the same terms, with `Cn1c2ccccc2c2c3c(c4c5ccc(Br)cc5oc4c21)C(=O)N(O)C3=O` the figure was 64.9%; with `COc1ccc(-c2nnc(/N=C3/C(=O)Nc4ccc(Br)cc43)o2)cc1`, 103%.
For `C#C[C@]1(O)CC[C@H]2[C@@H]3CC=C4c5sc(C6CC6)nc5CC[C@]4(C)[C@H]3CC[C@@]21C`, the growth is 90.5%.
The same measure, in the same setting: the value for `CCc1ccc(NC(=O)N[C@@H](Cc2cccc(F)c2)C(=O)N[C@@H]2C(=O)N3CCC[C@H]3C(=O)N3CCCC[C@H]3C(=O)N[C@@H](CO)C(=O)N3C[C@H](C)C[C@H]3C(=O)O[C@H]2C)c(F)c1` was 28.5%.
The same measure, in the same setting: the value for `CC(C)=CCc1c(O)c(CC=C(C)C)c2c(c1O)C(=O)C1=C[C@@H]3C[C@H]4C(C)(C)O[C@@](C/C=C(\C)C(=O)O)(C3=O)[C@@]14O2` was -8.98% (active); that for `CCN(CC)Cc1c(-c2cccc(OC(F)(F)F)c2)[nH]c2ccc(N3CCCC3)cc2c1=O` was 87.7%.
With `CCCCOc1ccc(S(=O)(=O)N2CCN(c3nccc(N4CCOCC4)n3)CC2)cc1`, the growth was 13%.
Same read-out and setting: with `O=c1cc(-c2ccccc2)nc2sc(-c3c[nH]c4ccc(Br)cc34)nn12` the figure was 108%.

The values are drawn from PubChem BioAssay (NCI).
